Experimental data: PubChem BioAssay (NCI)
“And” between values parts separate entries of the source, which are not always exact repeats. Identical values can stand only once. About 79,000 compounds went through this panel and 15% of them were active in at least one assay; those are over-represented in the sample as a whole. The source made the active and inactive calls. No stated cut-off is given here; in the data, active means growth inhibition above about 70%; inactive means the rest.

Columns and labels:
[1] = NCI Yeast Anticancer Drug Screen. Data for the rad50 strain (AID 155);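 further: 0% = growth of vehicle-only cultures of the same strain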; settings: S. cerevisiae rad50 strain growth inhibition; at 50.0 µM; active compounds read high
How it was run: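 Compounds were tested on a yeast strain with an engineered DNA damage repair alteration; the reported value is growth inhibition normalised to vehicle treatment.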

[2] = NCI Yeast Anticancer Drug Screen. Data for the mec2-1 strain (AID 157); settings: S. cerevisiae mec2-1 strain, at 50.0 µM, active compounds read high
How it was run: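 mec2-1 yeast strain, carrying an alteration in DNA damage repair or cell cycle control, was exposed to compounds; growth inhibition was measured relative to vehicle-treated controls.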

[3] = NCI Yeast Anticancer Drug Screen. Data for the sgs1 mgt1 strain (AID 161);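 further: 0% = growth of cultures given vehicle only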; settings: S. cerevisiae sgs1 mgt1 strain, at 50.0 µM, active compounds read high
How it was run: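 Percent growth inhibition was derived by comparing compound-exposed mutant yeast with vehicle-exposed cultures. The strain carries alterations in DNA damage repair.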

[4] = NCI Yeast Anticancer Drug Screen. Data for the cln2 rad14 strain (AID 165);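 further: 0% = growth equal to vehicle treated cultures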; settings: S. cerevisiae cln2 rad14 strain, at 50.0 µM, active compounds read high
How it was run: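 Yeast carrying cln2 and rad14 alterations (cell cycle control and DNA damage repair) were exposed to compounds. Growth inhibition was measured against vehicle-treated controls.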

[5] = NCI Yeast Anticancer Drug Screen. Data for the bub3 strain (AID 167); settings: S. cerevisiae bub3 mutant strain, at 50.0 µM, active compounds read high
How it was run: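 Growth of a checkpoint-deficient yeast mutant is measured after compound exposure. Values represent inhibition relative to vehicle.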

[6] = NCI Yeast Anticancer Drug Screen. Data for the mlh1 rad18 strain (AID 175); settings: S. cerevisiae mlh1 rad18 strain growth inhibition; at 50.0 µM; active compounds read high
How it was run: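 Growth inhibition of the yeast strain was measured after compound exposure and expressed relative to vehicle-treated controls. The strain carries defined defects in DNA damage repair.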

Measured: growth inhibition

CCCCCCC1C(=O)NC(=O)NC1=O
inactive: [1] -4.25% | [2] -15.1% | [3] -8% | [4] -7.75% | [5] 2.6% | [6] -12.3%

ClC(OC(Cl)C(Cl)(Cl)Cl)C(Cl)(Cl)Cl (stereo unspecified)
inactive: [1] 52% | [2] 6.1% | [3] 30.9% | [4] 20.9% | [5] 46.5% | [6] 26.2%

CCN1C(=O)C(=C/C=C/C=C2/N(C)c3ccccc3C2(C)C)C(=O)N(CC)C1=S
inactive: [1] -28.9% | [2] -8.25% | [3] -11.3% | [4] -32.5% | [5] 0.45% | [6] 0.35%

O=[N+]([O-])c1ccc(NC(c2ccccc2)P(=O)(Oc2ccccc2)Oc2ccccc2)cc1 (stereo unspecified)
inactive: [1] -1.75% | [2] -6.4% | [3] -43.1% | [4] -6% | [5] -2.05% | [6] 3.65%

CC1(C)N=C(N)N=C(N)N1c1ccc(CCCCc2ccccc2S(=O)(=O)F)c(Cl)c1
active: [1] 99.5% | [2] 99.7% | [3] 99.7% | [4] 99.4% | [5] 99.5% | [6] 99.7%

CCC(CC)(COC(=O)C(O)(c1ccccc1)c1ccccc1)C[N+](C)(C)C
inactive: [1] -4.45% | [2] -2.85% | [3] 1% | [4] -24.9% | [5] 0.5% | [6] -12.7%

CCCCOP(=O)(OCCCC)OC(C)C(C)=O (stereo unspecified)
inactive: [1] -0.15% | [2] 2.75% | [3] 5.6% | [4] 0.45% | [5] 5.15% | [6] -2.05%

C/C1=N\NC(=O)c2ccccc2C(=O)N/N=C(\C)c2cccc1n2.O=[N+]([O-])[O-].[Zn+2]
inactive: [1] -8.85% | [2] -7.3% | [3] -10.2% | [4] 5.8% | [5] -38% | [6] -5.05%

OC(CN(C1CCCCC1)C1CCCCC1)c1ccc(Cl)c(Cl)c1 (stereo unspecified)
inactive: [1] -3.1% | [2] -30.9% | [3] -14.4% | [4] -36% | [5] 35.4% | [6] -28.2%

O=C(Nc1ccccc1Cl)Oc1c(Cl)cc(S(=O)(=O)F)cc1Cl
inactive: [1] 20.4% | [2] 33.6% | [3] 34.1% | [4] 32.6% | [5] -2.05% | [6] 44.2%

CCN1C[C@]2(COC)[C@H](O)C[C@H](OC)[C@]34C1[C@H]([C@H](OC)[C@H]23)[C@]1(OC(C)=O)[C@H]2[C@@H](OC(=O)c3ccccc3)[C@](O)(C[C@H]24)[C@@H](OC)[C@@H]1O
inactive: [1] 14.6% | [2] -4% | [3] 5.8% | [4] -6.85% | [5] 24.9% | [6] -69.3%

CCN1CC2(CO)CCC(OC)C34C5CC6C(OC)CC(O)(C5C6OC)C(O)(C(OC)C23)C14 (stereo unspecified)
inactive: [1] 1.95% | [2] -16.6% | [3] 2.7% | [4] 9% | [5] -12.6% | [6] 6.75%

[Br][Hg][CH]1CCC2CCCC1O2 (stereo unspecified)
active: [1] 99.5% | [2] 99.2% | [3] 99.5% | [4] 99% | [5] 99.3% | [6] 99.5%

COCC1OC(OC2C3=C(C(C)C)CCC3(C)/C=C3\C(CCC3(O)COC)C(C)C2O)C(O)C2OC3OC12OC3(C)C1CO1 (stereo unspecified)
inactive: [1] 28.1% | [2] 7.75% | [3] 21% | [4] 35.2% | [5] 31.6% | [6] -78%

O=C(Nc1cccc(Cl)c1)OCC(Cl)(Cl)Cl
active: [1] 99.6% | [2] 99.8% | [3] 99.4% | [4] 99.8% | [5] 99.3% | [6] 99.7%

CC(C)(C)c1ccc(O)cc1
inactive: [1] -21.1% | [2] -29.8% | [3] -18.8% | [4] -9.5% | [5] -1.45% | [6] 8.85%

CCN(CCCl)c1cccc(NC(=O)c2ccc(C(=O)Nc3cccc(CN(C)C)c3)cc2)c1
inactive: [1] 5.55% | [2] -6.3% | [3] 20.5% | [4] -1.95% | [5] -14.4% | [6] 26.3%

C1CC[N-]CC1.CC(=N\O)/C(C)=N/O.CC(=N\O)/C(C)=N/O.N#C[CH-]CC#N.[Co+2]
inactive: [1] 31.4% | [2] 19.2% | [3] 25.3% | [4] -19.4% | [5] 28.5% | [6] 38.9%

Nc1ccc(S(=O)(=O)c2ccc(NCN3C(=O)NC(=O)C(=O)C3=O)cc2)cc1
inactive: [1] 24.9% | [2] 8.15% | [3] -11.4% | [4] 27.6% | [5] 13.6% | [6] 7.8%

O=C(O)C(=O)Cc1ccc2c(c1)OCO2
inactive: [1] -3.8% | [2] -19.3% | [3] -28.6% | [4] -32.9% | [5] -20.2% | [6] 0.5%

CC(C)OP(=O)(CP(=O)(OC(C)C)OC(C)C)OC(C)C.[CH3][Sn]([Br])([Br])[Br]
inactive: [1] -27.4% | [2] -23.6% | [3] -32.5% | [4] 6.7% | [5] -19.1% | [6] -23%

O=C1NC(=O)C(=O)C(=O)N1
inactive: [1] -16.2% | [2] 8.15% | [3] -1.75% | [4] -32.2% | [5] 1% | [6] 0.5%

CCCCC[N+]1=Cc2cc(O)c(O)cc2CC1
inactive: [1] -11.1% | [2] -5.7% | [3] 1.75% | [4] -24.9% | [5] -12.4% | [6] -21.7%

C1CN2CN3CCN(CN1C3)C2
inactive: [1] 13.1% | [2] 12.2% | [3] 20.9% | [4] 33.2% | [5] 10.2% | [6] 13.8%

N#CC(C#N)=Cc1ccco1
inactive: [1] -7.95% | [2] 6.15% | [3] 24.7% | [4] -42.4% | [5] -3.85% | [6] 5.5%

CCOC(=O)/C(=C/c1ccc[nH]1)P(=O)(OCC)OCC
inactive: [1] -28.6% | [2] -26.1% | [3] -31.8% | [4] 5.65% | [5] 6.6% | [6] -42.1%

O=[N+]([O-])c1cccc2cccc([N+](=O)[O-])c12
inactive: [1] -7.45% | [2] -28.1% | [3] -10.3% | [4] -86.7% | [5] -35% | [6] 11.3%

COc1cc2c(c(OC)c1OC)-c1ccc(O)cc1C(NC(C)=O)CC2 (stereo unspecified)
inactive: [1] -13.2% | [2] -18.8% | [3] -4.1% | [4] 17.4% | [5] 0.65% | [6] 31.2%

COc1cc(C2c3cc4c(c(O)c3C[C@H]3COC(=O)[C@@H]23)OCO4)cc(OC)c1O (stereo partly specified)
inactive: [1] -25.7% | [2] -23.1% | [3] -16.8% | [4] 5.8% | [5] 2.85% | [6] -13.6%

Cc1c2n(c3ccccc13)CC1CON(C)C21 (stereo unspecified)
inactive: [1] -14.4% | [2] -11.5% | [3] -8.95% | [4] -1.3% | [5] -31.4% | [6] -19.9%

CCC1(CC)C(=O)C=CNC1=O
inactive: [1] 17.6% | [2] -20.6% | [3] 11.7% | [4] 1.1% | [5] -8.15% | [6] 8.15%

CC1CCC2NCCNC2C1 (stereo unspecified)
inactive: [1] 2.45% | [2] 6.65% | [3] -8.9% | [4] 5.35% | [5] 0.65% | [6] 23.4%

O=C(O)CP(=O)(O)O
inactive: [1] -19% and 6.2% | [2] -8.25% and 10% | [3] -21.1% and 1.75% | [4] -2.2% and -19.4% | [5] -27.1% and 5.75% | [6] 1.2% and -2.65%

CCCOCC(O)C[As](=O)(O)c1cccc(Cl)c1 (stereo unspecified)
inactive: [1] 2.35% | [2] 3.55% | [3] 0.3% | [4] -4.4% | [5] 10.2% | [6] -5.55%

CC(Cl)C(=O)OC(C)(C)Cl (stereo unspecified)
inactive: [1] 19.9% | [2] 25.7% | [3] 11.7% | [4] 11.1% | [5] 17% | [6] 3.05%

CC(C)(C)[SH+]CC[SH+]C(C)(C)C.[C-]#[O+].[C-]#[O+].[C-]#[O+].[C-]#[O+].[Cr]
inactive: [1] 13.6% | [2] -19.1% | [3] -7.25% | [4] -4.4% | [5] 3.65% | [6] 3.35%
